# Screens (PubChem)
# PME-1 primary = blocks human protein phosphatase methylesterase 1 | Q9Y570 | recombinant PME-1, FP-Rh probe fluorescence polarization | inhibition, % at 5.9 µM | 320,000 compounds, 0.53% hits | AID 2130;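 active = inhibition above the campaign mean of all compounds plus 3 SD, cut at about 26% in these data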;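 also: competitive labeling of PME-1 active site by serine hydrolase directed probe; 0% = PME-1 with DMSO and 100% = wells lacking PME-1 enzyme; inhibitors block probe labeling so polarization falls and inhibition rises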
# LYPLA2 counter = blocks human lysophospholipase 2, a PME1 counter-screen; recombinant LYPLA2, FP-Rh probe fluorescence polarization; inhibition, % at 5.9 µM; 320,000 compounds, 0.38% hits; AID 2177;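 active = inhibition above the screen-wide mean plus 3 SD, limit set per campaign, cut at about 26% in these data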;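 also: 0% = LYPLA2 with DMSO and 100% = wells lacking LYPLA2 enzyme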
# PREPL inhibitor = inhibitors of human prolyl oligopeptidase-like enzyme PREPL; Q4J6C6; recombinant PREPL, fluorescence polarization activity-based probe; inhibition, % at 5.96 µM; 320,000 compounds, 0.68% hits; AID 2751;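 also: 0% = enzyme with DMSO and 100% = wells lacking enzyme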
# Target sequence (Q4J6C6 whole entry, looked up): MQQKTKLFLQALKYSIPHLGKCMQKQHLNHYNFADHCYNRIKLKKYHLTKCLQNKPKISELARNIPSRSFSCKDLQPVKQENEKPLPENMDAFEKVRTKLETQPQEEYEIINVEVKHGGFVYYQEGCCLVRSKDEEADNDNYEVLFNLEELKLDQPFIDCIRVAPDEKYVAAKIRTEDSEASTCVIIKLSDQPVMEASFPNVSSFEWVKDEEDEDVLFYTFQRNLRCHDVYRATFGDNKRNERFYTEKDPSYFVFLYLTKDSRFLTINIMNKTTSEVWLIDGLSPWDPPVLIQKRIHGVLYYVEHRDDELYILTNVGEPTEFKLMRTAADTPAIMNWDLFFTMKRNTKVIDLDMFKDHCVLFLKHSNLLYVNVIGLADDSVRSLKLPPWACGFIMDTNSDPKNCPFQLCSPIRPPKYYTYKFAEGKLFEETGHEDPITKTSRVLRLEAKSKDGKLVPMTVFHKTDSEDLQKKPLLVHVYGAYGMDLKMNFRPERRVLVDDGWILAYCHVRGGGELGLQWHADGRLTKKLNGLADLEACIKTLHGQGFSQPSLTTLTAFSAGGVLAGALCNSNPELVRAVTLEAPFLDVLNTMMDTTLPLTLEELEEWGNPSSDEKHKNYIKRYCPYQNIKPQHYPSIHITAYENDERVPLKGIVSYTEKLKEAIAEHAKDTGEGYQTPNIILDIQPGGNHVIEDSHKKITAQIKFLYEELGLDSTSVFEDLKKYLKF
# Fam108B inh = Fam108B inhibition, counter-screen for RBBP9 inhibitors. recombinant Fam108B, FP-Rh probe fluorescence polarization. inhibition, % at 9.51 µM. 300,000 compounds, 0.33% hits. AID 1947;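 active = inhibition above the screen mean inhibition plus 3 SD, computed separately per campaign, cut at about 18% in these data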;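 also: inhibitors lower polarization as less probe binds the enzyme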
# MEX-5 binding = C. elegans MEX-5 TCR-2 RNA binding activity | Q9XUB2 | MEX-5/FITC-TCR2 RNA binding, fluorescence polarization; hits give low values | AID 1832 | activity score (negative = inhibition of binding), % at 10 µM | 300,000 compounds, 0.38% hits;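 active = inhibition past about -25% in most replicates, and total fluorescence under double the plate's negative control median, limit read from the data; inconclusive = replicates evenly split on the limit, or fluorescence at least double controls; inactive = too little inhibition in most replicates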;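 also: 0% = DMSO and -100% = 5 µM competing unlabeled TCR2 RNA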
# LYPLA1 counter = LYPLA1 (human) inhibition in PME1 counter-screen. O75608. recombinant LYPLA1, FP-Rh probe fluorescence polarization. inhibition, % at 5.9 µM. 320,000 compounds, 0.16% hits. AID 2174;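 active = inhibition above the mean of all tested compounds plus 3 SD, set per campaign, cut at about 14% in these data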;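 also: inhibitors block serine hydrolase probe labeling of LYPLA1 so polarization falls; 0% = enzyme with DMSO and 100% = wells lacking LYPLA1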
# Fam108b confirm = Fam108b (mouse) hydrolase inhibition, confirmation assay. shares compounds with Fam108B inh. recombinant Fam108b, FP-Rh probe fluorescence polarization. inhibition, % at 9.51 µM. 930 compounds, 44% hits. AID 1978;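 active = inhibition above a limit from the primary screen, the mean over all compounds plus 3 SD, cut at about 19% in these data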;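 also: 0% = median of active Fam108b wells and 100% = catalytically dead S170A mutant; inhibitors free the probe so polarization falls as inhibition rises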
# Fam108b ABPP HTS = mouse ABHD17B inhibition. shares compounds with Fam108B inh. inhibition, % at 20 µM. AID 588649. 260 compounds, 44% hits. recombinant Fam108b, gel-based ABPP, fluorophosphonate probe; in the data active = inhibition above about 40%
# LYPLA1 confirm = LYPLA1 (human) inhibition, confirmation counter-screen; shares compounds with LYPLA1 counter; recombinant LYPLA1, FP-Rh probe fluorescence polarization; inhibition, % at 5.9 µM; 480 compounds, 69% hits;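 active = mean inhibition across replicates above the hit cutoff set in the primary screen, cut at about 15% in these data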;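 also: loss of FP-Rh probe labeling of LYPLA1 seen as lower polarization; 0% = LYPLA1 with DMSO and 100% = wells lacking LYPLA1 enzyme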
# LYPLA2 conf = counter-screen for PME1 inhibitors: confirmation of human LYPLA2 inhibitors. 1,100 compounds, 72% hits. recombinant LYPLA2, FP-Rh probe fluorescence polarization. shares compounds with LYPLA2 counter. inhibition, % at 5.9 µM;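 active = mean inhibition across replicates above the hit cutoff set in the primary screen, cut at about 26% in these data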;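 also: blocked labeling of the enzyme by serine hydrolase FP-Rh probe lowers polarization; 0% = enzyme with DMSO and 100% = wells lacking LYPLA2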
# PREPL confirm = confirmation of human PREPL enzyme inhibitors | AID 2803 | shares compounds with PREPL inhibitor | recombinant PREPL, fluorescence polarization activity probe | 2,000 compounds, 67% hits | inhibition, % at 5.96 µM;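 also: 0% = protein with DMSO and 100% = wells lacking protein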
# * = called active by the depositor; ? = inconclusive; . = not tested or not shown. An excerpt weighted towards active compounds, which were near 1.6% of everything screened. Rule as the data show it, unless noted: active = inhibition above about 43%; inactive = the rest.
SMILES,PME-1 primary,LYPLA2 counter,PREPL inhibitor,Fam108B inh,MEX-5 binding,LYPLA1 counter,Fam108b confirm,Fam108b ABPP HTS,LYPLA1 confirm,LYPLA2 conf,PREPL confirm
CC(=O)[C@]1(O)Cc2c(O)c3c(c(O)c2[C@@H](O[C@H]2C[C@H](N)[C@H](O)[C@H](C)O2)C1)C(=O)c1ccccc1C3=O,72*,74*,66*,71*,?,77*,73*,20,78*,.,85*
N#CCN(CC#N)C(=O)C1c2ccccc2Oc2ccccc21,77*,105*,75*,91*,1,87*,-9,.,2,0,-4
Cc1cccc(C)c1NC(=O)CS(=O)CC(=O)NCCCc1ccccc1 (stereo not drawn),2,4,5,-1,1,0,.,.,.,.,.
C=CCNC(=O)/C(=C\c1ccc(OC)cc1)NC(=O)c1ccc([N+](=O)[O-])cc1,-12,-6,1,0,7,-7,.,.,.,.,.
COc1ccc(/C=N/Nc2cc(C)nc3ccc(Br)cc23)cc1,35*,-20,56*,20*,-1,-9,-1,.,.,.,52*
CCCc1nc(N)c(C#N)c(N)c1C#N,1,3,1,2,2,0,.,.,.,.,.
COC(=O)N/N=C/c1cn(CCOc2ccc(OC)cc2)c2ccccc12,2,13,23,0,0,-2,.,.,.,.,.
CC(/C=N/NC(=O)CSc1ccccn1)=C\c1ccc(C(C)C)cc1,-9,20,-5,-1,-1,-3,.,.,.,.,.
COc1ccc(CCNC(=O)CCC(=O)c2cccs2)cc1OC,2,3,-6,6,4,1,.,.,.,.,.
O=C(O)CSc1cc(NS(=O)(=O)c2ccc(Br)cc2)c2ccccc2c1O,30*,38*,10,22*,-71*,8,3,.,.,20,.
O=C(NCC1CCCCC1)c1cc([N+](=O)[O-])ccc1Cl,1,-4,2,1,0,1,.,.,.,.,.
CC(=O)Nc1ccc(N2C(=O)c3cccc4c(O)ccc(c34)C2=O)cc1,18,20,19,26*,-20,17*,12,.,16*,.,.
O=S(=O)(Nc1cc2nc3ccccc3nc2n1Cc1ccccc1)c1ccc(Cl)cc1,53*,57*,50*,43*,1,54*,64*,20,45*,93*,42
O=c1c(O)cccc2cc(O)c(O)c(O)c12,19,13,63*,49*,-37*,-12,31*,0,.,.,37
O=C(NCCc1ccccc1)c1ccc2c(=O)[nH]c3c(C(=O)NCC4CCCO4)sc(=S)n3c2c1 (stereo not drawn),23,14,93*,34*,-5,5,35*,20,.,.,90*
O=C(CN1C(=O)S/C(=C\c2cc(Cl)c(O)c(Cl)c2)C1=O)Nc1ccccc1,23,92*,6,23*,6,7,19*,.,.,82*,.
COc1cc(/C=N/Nc2nc3c(c(=O)n(C)c(=O)n3C)n2Cc2ccccc2)ccc1OC(=O)c1ccco1,39*,5,80*,19*,3,-10,-10,.,.,.,89*
Cc1ccc(OCCC(=O)Nc2ccc(F)c(Cl)c2)cc1,-8,-5,-15,0,-3,-6,.,.,.,.,.
CCCOc1ccc(N2CC(C(=O)Nc3ccc(N4CCOCC4)cc3)CC2=O)cc1 (stereo not drawn),-1,11,0,-3,1,4,.,.,.,.,.
COCCCNc1c2c3c(cccc3[nH]c1=O)C(=O)c1ccccc1-2,124*,126*,112*,106*,.,105*,131*,0,101*,97*,113*
CCOc1cc(/C=C2\C(=O)N(c3ccc(C(N)=O)cc3)N=C2C)ccc1OC(=O)c1cccs1,9,15,58*,20*,-5,1,8,.,.,.,91*
O=C1NC(Cc2ccc(O)cc2)c2nc3ccccc3c(=O)n2-c2ccccc21 (stereo not drawn),.,.,7,.,.,.,.,.,.,.,.
O=C(Cn1nc2sc3ccccc3n2c(=O)c1=O)c1cccs1,5,1,17,2,0,1,.,.,.,.,.
O=C(CSc1ccccc1)Nc1ccccc1C(=O)N1CCCC1,3,-1,11,0,-2,2,.,.,.,.,.
Cc1cc(C)c(S(=O)(=O)/N=C2/C=C(Sc3ncn[nH]3)C(=O)c3ccccc32)cc1C,31*,36*,15,52*,.,2,28*,.,.,33*,.
SMILES,PME-1 primary,LYPLA2 counter,PREPL inhibitor,Fam108B inh,MEX-5 binding,LYPLA1 counter,Fam108b confirm,Fam108b ABPP HTS,LYPLA1 confirm,LYPLA2 conf,PREPL confirm
O=C(CSc1n[nH]c(-c2ccncc2)n1)Nc1ccc(Cl)c(C(=O)O)c1,-11,7,-1,-5,-1,-1,.,.,.,.,.
COc1ccc2nc(C)cc(N/N=C/c3cccc(OC)c3O)c2c1,14,-12,64*,19*,2,0,-1,.,.,.,59*
O=C(O)c1ccccc1N/N=C/c1cc(Br)cc(Br)c1O,49*,12,19,27*,-4,29*,19*,.,23*,.,.
O=[N+]([O-])c1ccc(-c2nc(-c3ccncc3)no2)cc1,1,4,2,-2,0,4,.,.,.,.,.
Nc1ccc(O)c2c1C(=O)c1ccccc1C2=O,56*,62*,51*,53*,-9,50*,49*,0,36*,59*,.
Brc1csc(/C=N/Nc2nc3ccccc3s2)c1,31*,20,54*,32*,-1,-10,37*,.,.,.,41
CC1=Nc2nc(N3CCCCC3)c(C#N)c3c4c(nc(c23)N1)N(c1ccc(C(C)C)cc1)C(=O)C4,14,-1,99*,27*,0,-8,14,.,.,.,72*
O=C(NNC(=O)c1ccc(S(=O)(=O)N2CCCCC2)cc1)c1ccccc1,-3,2,-5,-2,0,2,.,.,.,.,.
Cc1cc(O)ccc1N=Cc1c(C(F)(F)F)[nH][nH]c1=O,89*,86*,70*,31*,-14,71*,0,.,5,6,13
